Giardia killer: Small Molecules that selectively kill Giardia lamblia: qHTS. 340,000 compounds, 0.15% hits. Giardia lamblia trophozoite viability. activity change, % at 7.66 µM, hits read low; in the data active = activity change below about -80%; inconclusive = between about -30% and that limit;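 also: parasites exposed to compound for two days anaerobically before the ATP read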
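Luminescent ATP signal served as the viability read-out, measured 15-30 min after adding ATP detection reagent to trophozoites that had been incubated with compounds for 48 hrs at 37 deg C anaerobically at 100 cells/well.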
Coupling enz: qHTS Assay for Inhibitors of Fructose-1,6-bisphosphate Aldolase from Giardia Lamblia: Coupling assay counterscreen | coupling enzyme system counterscreen, AmpLite Red fluorescence | AID 2472, 2010 | activity change, negative = inhibition, % at 58.2 µM, hits read low | 290,000 compounds, 0.67% hits; in the data active = activity change below about -30%
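Coupling enzymes only (glyceraldehyde-3-phosphate) + compound, at 57.5 uM final, 10 min RT; add substrate/coupling/AmpLite Red mix, 20 min RT; fluorescence ex 525/em 598 nm. Actives flag coupling-system interference.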
KCNH2 WT inh: qHTS for Inhibitors of KCHN2 3.1: Wildtype qHTS; 340,000 compounds, 0.37% hits; activity change, % at 1.84 µM; U2OS, BacMam KCNH2, thallium flux FluxOr; active compounds read low; Voltage-gated inwardly rectifying potassium channel KCNH2 (Homo sapiens), Q12809;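 active = maximum activity change below -70%; inconclusive = maximum activity change between -70% and -50%; inactive = maximum activity change above -50%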
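U2OS cells were transduced with wild-type KCNH2 virus (2.03 x 10^8 / mL) for 4 h at room temperature, then cultured overnight at 37 C. Thallium flux was read with FluxOr dye. Rate constants were normalized to DMSO controls.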
USP1 inh: Inhibitors of USP1/UAF1: Primary Screen. Potency, µM (highest dose often 57.1 µM), most hits filed as inhibitors. 390,000 compounds, 0.23% hits. recombinant USP1/UAF1, Ub-Rhodamine cleavage fluorescence. Ubiquitin carboxyl-terminal hydrolase 1 (Homo sapiens), O94782. AID 743255, 2014; active = well fitted inhibition curve with a large enough effect; inconclusive = small, poorly fitted or top-dose-only effect; inactive = no such curve, though single readings can be large or run the other way; also: nearly all actives have a fitted effect of over 60% in size
Target sequence (O94782 whole entry, looked up): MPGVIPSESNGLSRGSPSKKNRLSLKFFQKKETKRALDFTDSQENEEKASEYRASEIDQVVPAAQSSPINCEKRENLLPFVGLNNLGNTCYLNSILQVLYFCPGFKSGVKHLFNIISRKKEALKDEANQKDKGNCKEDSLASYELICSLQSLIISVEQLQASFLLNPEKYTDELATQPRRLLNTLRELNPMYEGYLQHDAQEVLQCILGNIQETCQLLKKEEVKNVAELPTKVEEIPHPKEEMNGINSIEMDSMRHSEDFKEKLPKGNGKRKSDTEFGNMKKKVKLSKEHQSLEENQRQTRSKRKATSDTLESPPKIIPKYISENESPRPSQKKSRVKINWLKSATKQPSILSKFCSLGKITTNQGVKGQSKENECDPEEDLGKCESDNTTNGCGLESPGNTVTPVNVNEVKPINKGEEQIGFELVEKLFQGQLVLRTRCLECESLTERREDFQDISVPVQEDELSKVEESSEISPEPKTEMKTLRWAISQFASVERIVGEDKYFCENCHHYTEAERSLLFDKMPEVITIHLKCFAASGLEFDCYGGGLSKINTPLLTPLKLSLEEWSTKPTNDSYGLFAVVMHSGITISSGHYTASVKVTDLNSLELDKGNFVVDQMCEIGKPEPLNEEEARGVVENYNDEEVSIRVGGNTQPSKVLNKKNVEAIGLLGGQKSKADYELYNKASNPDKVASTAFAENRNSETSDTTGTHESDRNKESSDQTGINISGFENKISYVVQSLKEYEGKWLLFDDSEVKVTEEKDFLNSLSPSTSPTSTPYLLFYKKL
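Step one: compound is pinned into 1nM USP1/UAF1 in HEPES pH 7.8 buffer with TCEP. Step two: 15 min room-temperature incubation. Step three: Ub-Rho (150nM final) starts cleavage, tracked by fluorescence over six one-minute reads.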
KCNH2 3.1 inh: qHTS for Inhibitors of KCHN2 3.1: Mutant qHTS; Potassium voltage-gated channel subfamily H member 2, brain isoform KCNH2 3.1 (human); U2OS KCNH2 3.1, thallium flux FluxOr; active compounds read low; activity change, % (tested at about 1.8 µM); 340,000 compounds, 0.95% hits;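 active = maximum activity change below -70%; inconclusive = maximum activity change from -70% to -50%; inactive = maximum activity change above -50%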;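 also: thallium influx rate constant from kinetic fluorescence after stimulation buffer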
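Measured as rate of thallium-driven FluxOr signal in transduced U2OS cells carrying the 3.1 channel, read kinetically for 2 min upon stimulation; values are rate constants scaled to DMSO control wells.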
Numbers stand for hits; . = inactive; ? = inconclusive; / = no result shown; ! = not active in a repeat. This is a sample that favours compounds with a hit; in the whole collection about 1.7% have one here.

SMILES	Giardia killer	Coupling enz	KCNH2 WT inh	USP1 inh	KCNH2 3.1 inh
COc1ccc(CNc2nc(-c3ccc(N(C)C)cc3)nc3ccccc23)c(OC)c1	/	-37	/	/	/
CCCOc1ccc(CCc2n[nH]c(=S)n2-c2ccccc2)cc1	.	.	.	.	-73.7
C/C=C/C=C\C(=O)Nc1cccc(C2=NOC3(C2)C[C@H](C(N)=O)N(C(=O)/C=C/C)C3)c1 (some centres not stated)	.	.	.	.	-176.8
CC1=C(c2ccccc2)C(O)(c2ccccc2)C(C)C1=O (configuration not stated)	.	/	.	.	.
CCOC(=O)C1=C(C)NC(=O)NC1c1ccc(OCC(=O)Nc2ccccc2)c(OC)c1 (configuration not stated)	.	.	.	.	.
O=C(Nc1ccc(N2CCOCC2)c2nonc12)C1CCCC1	.	-41.2	.	?	.
COc1ccc(NCc2nnc(SCC(=O)N3CCCc4ccccc43)n2C)cc1	.	-38.3	.	.	.
COc1ccc(NC(=O)CN2CCN(Cc3ccc4c(c3)OCO4)CC2)cc1OC	.	-38	.	.	.
Cc1ccc(CN2CCN(Cc3cccc(-n4cccn4)c3)CC2CCO)cc1 (configuration not stated)	.	.	.	.	-87
Cc1cccc(NC(=O)c2ccco2)c1C	.	.	.	.	.
O=C1C=C(O)c2cccc(O)c2C1=O	.	.	.	32µM	.
Cc1nn(C(=O)c2cccc(F)c2)c(C)c1S(=O)(=O)N1CCOCC1	/	/	/	.	/
O=C(NCc1ccc2c(c1)OCO2)Nc1ccc(F)cc1	.	.	.	.	.
COc1ccc2c(c1)c(=O)c(S(=O)(=O)c1ccc(F)cc1)cn2Cc1ccccc1Cl	/	/	/	.	/
CC(NC(=O)c1cccnc1)C(c1ccccc1)N1CCN(C)CC1 (configuration not stated)	.	.	.	.	-77.0
CCc1ccc(NC(=O)c2nnn(Cc3cccc(C(F)(F)F)c3)c2N)cc1	/	/	/	.	/
Cc1cccc(NCCC(=O)c2ccc([N+](=O)[O-])cc2)c1C	.	.	.	.	-83
Cc1cc(C)c(NC(=O)CSc2nnc3[nH]c(=O)cc(C)n23)c(C)c1	/	/	/	.	/
CCC(NC(C)C)C(O)c1ccc(O)c(O)c1 (configuration not stated)	.	-53	.	?	.
O=C(c1ccc2c(c1)OCCO2)C1CCN(C(=O)c2ccc(F)c(F)c2)CC1	.	.	.	.	.
C/C(=N\NC(=O)c1c(Cl)c(C)nn1C)c1cccc(NC(=O)COc2ccc(Cl)cc2)c1	.	.	.	.	-81.5
COc1ccc(C(=S)N2CCN(c3ccccc3Cl)CC2)cc1OC	.	.	.	.	.
CC(CCc1ccccc1)NCC(O)c1ccc(O)c(C(N)=O)c1 (configuration not stated)	.	.	.	.	.
c1ccc2c(-c3c[nH]c4ccccc34)c3ccccc3nc2c1	.	.	.	.	.
CSc1ccc(-c2nc3c(C)cccn3c2Nc2ccc3c(c2)OCCO3)cc1	/	/	/	.	/
SMILES	Giardia killer	Coupling enz	KCNH2 WT inh	USP1 inh	KCNH2 3.1 inh
COCc1ccc(CN2CCC(C(=O)Nc3cccc(-c4cccc(Cl)c4)c3)CC2)o1	.	/	-82	.	-81
Cc1nnc(N2CCC(C(=O)NC3CCCCC3)CC2)c2nn(-c3ccc(Cl)cc3)c(C)c12	/	/	/	.	/
CCc1ccc(CN2CCC(Oc3cc(C(=O)NC4CC4)ccc3OC)CC2)cc1	/	/	-108	.	-97
CSc1nnc(CSCc2ccc(Cl)cc2Cl)n1-c1ccccc1	.	.	.	.	-84
O=c1c(-c2ccccc2)c(O)c2ccccc2n1-c1ccccc1	.	.	.	.	-72
COc1ccc(Cl)cc1NC(=O)c1cccc(S(=O)(=O)Nc2c(C)n(C)n(-c3ccccc3)c2=O)c1	.	/	.	.	.
CCOc1cc(/C=C(\C#N)C(=O)NCC2CCCO2)ccc1OCC(N)=O (configuration not stated)	.	.	-136	.	-185
Cc1ccc(-c2nc3sc(CCNC(=O)c4ccc(C)c(C)c4)c(C)n3n2)cc1	/	/	/	.	/
Cc1oc(-c2ccc(Cl)cc2)nc1CN1CCC(C(=O)N2CCN(Cc3ccccc3)CC2)CC1	.	.	.	.	.

Screening results (PubChem)
